High-throughput results as filed in PubChem BioAssay.
VP16 counter – VP16 counterscreen qHTS for inhibitors of ROR gamma transcriptional activity; Drosophila S2 Gal4-VP16 UAS-luciferase, luminescence, 20 h; Potency, µM (series often up to 53.6 µM), for the others: top-dose activity, negative = inhibition, usual class: inhibitors; 310,000 compounds, 3.5% hits; AID 2546, 2010;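 also: Gal4-VP16 expression switched on by copper sulfate through the metallothionein promoter; nearly all actives have a fitted effect of over 50% in size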
ALDH1A1 inh – qHTS Assay for Inhibitors of Aldehyde Dehydrogenase 1 (ALDH1A1). Aldehyde dehydrogenase 1A1 (Homo sapiens), P00352. Purified ALDH1A1, NADH fluorescence, propionaldehyde substrate. Potency, µM (titrated, usually from 75.3 µM), for the others: at the highest dose activity, negative = inhibition, usual class: inhibitors. 220,000 compounds, 7.3% hits. AID 1030, 2008; active = well fitted inhibition curve with a large enough effect, not every such curve was filed as active; inconclusive = small, poorly fitted or top-dose-only effect, or another doubt; inactive = no such curve, though single readings can be large or run the other way;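 also: plate controls were no enzyme wells and a reference inhibitor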
Target sequence (P00352 whole entry, looked up): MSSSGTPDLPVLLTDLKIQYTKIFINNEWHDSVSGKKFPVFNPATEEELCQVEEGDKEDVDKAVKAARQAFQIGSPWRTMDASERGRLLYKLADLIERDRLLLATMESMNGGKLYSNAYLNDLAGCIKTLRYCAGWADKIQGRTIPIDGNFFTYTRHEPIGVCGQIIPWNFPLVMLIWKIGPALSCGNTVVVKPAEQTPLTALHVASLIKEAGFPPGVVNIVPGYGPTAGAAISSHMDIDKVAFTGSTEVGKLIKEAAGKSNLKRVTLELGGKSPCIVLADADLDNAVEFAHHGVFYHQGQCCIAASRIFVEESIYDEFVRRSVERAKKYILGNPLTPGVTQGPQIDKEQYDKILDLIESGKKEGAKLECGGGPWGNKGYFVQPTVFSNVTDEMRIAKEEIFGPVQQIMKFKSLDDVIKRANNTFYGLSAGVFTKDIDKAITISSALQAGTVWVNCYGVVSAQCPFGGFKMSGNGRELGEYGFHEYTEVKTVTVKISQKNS
RORgamma inh – qHTS for inhibitors of ROR gamma transcriptional activity; 310,000 compounds, 5.4% hits; Nuclear receptor ROR-gamma (Mus musculus), P51450; Potency, µM (highest dose often 53.6 µM), for the others: top-dose activity change, negative = inhibition, actives largely listed as inhibitors; Drosophila S2 Gal4-RORgamma UAS-luciferase reporter, 20 h; AID 2551, 2010; also: nearly all actives have a fitted effect of over 60% in size
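Schneider cells (Drosophila), stable Gal4 DBD–ROR gamma + UAS-luc; 1 hr cmpd preincubation; Cu2+ induction 700 uM final; 20 hr ambient; luminescence.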
Sfp PPTase inh – qHTS Assay for Inhibitors of Bacillus subtilis Sfp phosphopantetheinyl transferase (PPTase); 310,000 compounds, 3.5% hits; Biochemical Sfp PPTase activity, qHTS; 4'-phosphopantetheinyl transferase ffp (Bacillus subtilis), Q9F4F7; Potency, µM, for the others: largest response in the series, negative = inhibition, hits mostly inhibitors;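 also: the enzyme is Sfp with the accession as filed and its product quenches rhodamine fluorescence; 0% = enzyme reaction without inhibitor and -100% = no enzyme wells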
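Sfp 15 nM + cpd, 15 min RT; start w/ rhodamine-CoA 5 uM, BHQ-2-YbbR 12.5 uM (final); 50 mM Hepes pH 7.6, 10 mM MgCl2, 0.01% NP-40, 0.01% BSA; read 525/598 nm at 0 and 30 min.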
PLK1 PBD inh – qHTS for Inhibitors of PLK1-PDB (polo-like kinase 1 - polo-box domain): Primary Screen. Potency, µM, for inactives: max response, negative = inhibition, most hits filed as inhibitors. Plk1 PBD binding of FITC phosphopeptide, fluorescence polarization. 360,000 compounds, 2.8% hits; also: series mostly up to about 57 µM; nearly all actives have a fitted effect of over 65% in size
Starred values were filed as active, the others as inactive; ? = inconclusive; / = no result given; [ ] = another dose, or the depositor's remark. Sampled rows, rich in hits. Any-hit rate of the full collection: about 12%. Unless noted, calls follow the shape of the dose curve; as a rule, active = well fitted curve in the direction sought with a large enough effect; inconclusive = small, poorly fitted or top-dose-only effect, or another doubt; inactive = no such curve, though single readings can be large; an effect the other way counts as inactive or inconclusive. Unless noted, % is scaled to controls: 0 for no effect and ±100 for the full control effect; potency is read from the fitted curve at half-maximal effect.

SMILES	VP16 counter	ALDH1A1 inh	RORgamma inh	Sfp PPTase inh	PLK1 PBD inh
O=C(O)CCCn1cc(NC(=O)COc2ccc(F)cc2)cn1	-4.3%	/	41.3%	8.4%	-0.7%
CC(=O)Nc1ccc(-c2ccnc3c2CC(C(=O)NCc2ccco2)O3)cc1 (stereo not given)	/	/	/	/	-10.0%
CC1(C)CNC(=O)c2sc(NC(=O)c3ccccc3Cl)nc2C1	-0.2%	12.6µM*	?	5.5%	2.8%
CC(NC(=O)c1cccs1)C(c1cccs1)N1CCOCC1 (stereo not given)	0.1%	-0.1%	-2.6%	12.6%	1.0%
O=C(NCc1ccco1)c1ccc(S(=O)(=O)N2CCCc3ccccc32)cc1	-2.0%	14.1µM*	-0.9%	12.7%	-5.5%
CN[C@@H]1[C@H](O[C@H]2[C@@H](O[C@@H]3[C@@H](O)[C@@H](O)[C@@H](N=C(N)N)[C@@H](O)[C@@H]3N=C(N)N)O[C@@H](C)[C@]2(O)CO)O[C@H](CO)[C@@H](O)[C@@H]1O	0.7%[17 µM]	7.1%[20.9 µM]	8.3%[16.9 µM]	13.9%	/
Cc1ccccc1OCCn1cc(C(=O)O)c2ccccc21	?	19.6%	38.5%	12.2%	-16.4%
O=C(O)CCC(=O)c1ccc[nH]1	/	7.3%[13.5 µM]	/	/	/
CC(C)CC1NC(=O)N(CC(=O)Nc2ccc(-c3ccccc3)cc2)C1=O (stereo not given)	/	/	/	/	-6.1%
COc1cc(/C=N/NC(=Nc2ccc(C)cc2)c2nc3ccccc3s2)ccc1O	?	-7.2%	7.08µM*	-14.5%	-3.3%
COc1ccccc1C(=O)NCCC(=O)NCc1ccccn1	/	/	/	/	-3.7%
O=C(Cc1nc2ccccc2[nH]1)N/N=C/c1ccccc1	3.1%	-3.8%	31.6%	2.7%	26.7µM*
NC(=O)c1ccc(C[C@H](C(=O)O)N2C(=O)c3ccc(C(=O)O)cc3C2=O)cc1	-3.3%	/	-0.7%	13.0%	/
O=C(O)c1cccc(S(=O)(=O)Nc2cccc(S(=O)(=O)Nc3ccc(Br)cc3)c2)c1	/	/	/	/	-5.2%
Cc1ccsc1-c1nc(CN2CCCC2c2ccc(F)cc2)c(C)o1 (stereo not given)	-4.5%	?	10µM*	7.3%	3.9%
COc1cccc(-c2nnc(SCC(=O)N3CCOCC3)o2)c1	5.0%	?	?	-9.8%	23.8µM*
CCOC(=O)c1c(NC(=O)C2=C(C)NC(=S)NC2c2ccc(F)cc2)sc(C)c1C (stereo not given)	?	14.1µM*	12.6µM*	-11.0%	?
Cc1ccc(C)c(N2CCN(C(=O)CCCn3c(=S)[nH]c4cc5c(cc4c3=O)OCO5)CC2)c1	/	10.8%	-3.3%[0.365 µM]	6.8%	-7.6%
COCCCNC(=O)c1csc([C@@H]2O[C@H](CO)[C@H](O)[C@H](O)[C@H]2O)n1	/	/	/	/	-4.5%
COc1ccc(S(=O)(=O)N2CCCCCC2)cc1C(=O)OCc1c(C)noc1C	1.8%	14.1µM*	0.5%[10 µM]	0.5%	-2.2%
C#CCOCCOCCOCCNc1nc(N2CCN(C(=O)[C@H](Cc3ccc(O)cc3)n3cc([C@@H](N)C(C)CC)nn3)CC2)nc(N2CCN(C(=O)[C@H](Cc3cc4ccccc4[nH]3)n3cc([C@@H](N)CC(C)C)nn3)CC2)n1 (stereo not given in full)	-21.0%	-8.6%	-1.5%	50.1µM*	1.0%
COCc1cc(C)nc(SCC(=O)Nc2ccccc2N2CCOCC2)c1C#N	-1.9%	/	-20.6%	8.1%	-7.5%
COc1ccccc1NC(=S)NC1CC2CCC1C2 (stereo not given)	15.8µM*	/	2.24µM*	25.7%	-12.4%
CCC(=O)Nc1cccc2ccccc12	3.0%	0.3%	-13.3%	18.0%	-10.7%
COC(=O)CNC(=O)c1cc(-c2ccncc2)nc2c(C)c(Cl)ccc12	-0.3%	12.6µM*	-0.7%	-27.9%	1.2%
SMILES	VP16 counter	ALDH1A1 inh	RORgamma inh	Sfp PPTase inh	PLK1 PBD inh
CS(=O)(=O)N1CCCC(C(=O)Nc2ccc(F)cc2F)C1 (stereo not given)	1.6%	13.2%	-0.8%	21.2%	-9.5%
O=C(O)c1ccc(C=C(c2nc3ccccc3s2)c2nc3ccccc3s2)cc1	-5.0%	-11.4%	-31.6%	-2.5%	29.9µM*
S=C1NC(c2ccccc2)=CC(c2ccccc2)N1 (stereo not given)	11.2µM*	0.891µM*	3.55µM*	2.8%	-26.0%
S=C(NCC1CCCO1)NC1CCCCC1 (stereo not given)	?	-0.6%	?	11.2µM*	-12.1%
O=C1CC(Nc2ccccc2)C(=O)N1CCc1ccccc1 (stereo not given)	20.8%	3.3%	?	18.6%	0.0%
COc1ccc2c(c1)C(=O)[C@H](OC(=O)NS(=O)(=O)c1ccc(F)cc1)[C@@H](c1ccc(OC)c(Br)c1)O2	-13.4%	9.1%	?	-16.9%	/
COc1ccc2nc(Cl)c(C3CC(c4ccco4)=NN3C(=O)CCCC(=O)O)cc2c1 (stereo not given)	1.7%	/	-1.7%	35.5µM*	-9.4%
CC(=O)c1c(C)nc(Nc2nc(C)c3cc(C)ccc3n2)nc1C	?	?	3.98µM*	6.6%	-5.5%
CCOC(=O)C1=C(NC(=S)NC(=O)c2ccccc2)c2ccccc2CC1C(C)C (stereo not given)	3.0%[0.365 µM]	15µM*	3.98µM*	10.0%	-9.6%
Cc1cc(C)c2nc(Nc3nc(-c4ccccc4)cc(=O)[nH]3)nc(C)c2c1	2.24µM*	/	0.631µM*	-0.7%	-11.5%
O=C(CSc1ccccn1)N1CCN(c2cccc(Cl)c2)CC1	-1.6%	?	22.1%	50.1µM*	11.9µM*
CCOc1cc(CNCCO)cc(Br)c1OCc1ccccc1Cl	-17.9%	-11.0%	18.2%	-8.6%	-2.6%
COC(=O)c1c(N2C(=O)CC(Sc3ncccc3C(=O)O)C2=O)sc(C)c1C (stereo not given)	-2.4%	/	-5.6%	89.1µM*	-14.7%
O=C1Cc2cc(O)ccc2O1	/	/	/	/	-1.6%
Cc1cc(C)c2nc(NNC(=O)c3cc(=O)c4ccccc4o3)sc2c1	?	-10.3%	5.01µM*	17.8µM*	-26.2%
Cc1cccnc1NC(=S)NC(=O)c1cccs1	10µM*	-1.3%	3.98µM*	79.4µM*	-1.2%
CCc1nc(SCC(=O)N2CCN(C(=O)c3ccco3)CC2)c2c3c(sc2n1)CCCC3	2.8%	28.2µM*	3.1%	9.8%	-9.0%
Cc1cc(C2=NNC(=NC3CCCCC3)SC2)c(C)n1-c1c(C)n(C)n(-c2ccccc2)c1=O	-27.4%	?	-7.7%	?	-17.9%
COC(=O)C1=C(C)N(Cc2ccc(OC)cc2)C(=O)C1	?	2.7%	?	-14.9%	-6.7%
CCOc1ccc(/C=N/n2c(COc3ccccc3)n[nH]c2=S)cc1OC	-5.0%	/	-32.8%	56.2µM*	?
Cc1nc(NCc2ccccc2)c2nc(-c3ccccc3)n(C(C)CN(C)C)c2n1 (stereo not given)	17.9%	?	11.2µM*	10.6%	/
CN(c1cccc(F)c1)c1cc2c(c3c1ccn3C)C1CCC2O1 (stereo not given)	/	/	/	/	-9.4%
CCCCC(=O)NCCc1ccc(OC)cc1	4.1%	3.5%	0.6%	8.1%	-5.8%
COc1ccc(-n2nc(C(=O)NCC(=O)NCc3ccccc3OC)c3ccccc3c2=O)c(OC)c1	6.5%	1.3%	12.0%	7.8%	-3.7%
CC(C)N(Cc1ccccc1)C(=S)NC(=O)C1(C)CC1(Cl)Cl (stereo not given)	2.51µM*	9.8%	0.562µM*	20.3%	-2.9%
O=C(COc1cccnc1[N+](=O)[O-])N1CCN(S(=O)(=O)c2ccc3ccccc3c2)CC1	-2.8%	15.8µM*	?	8.8%	-12.4%
